Pf Dd2 inh – qHTS Primary assay for Inhibitors of Plasmodium falciparum Dd2 growth in vitro; P. falciparum Dd2 growth, SYBR Green, 72 h; Potency, µM (highest dose often 28.9 µM), most hits filed as inhibitors; 4.3% of 120,000 active; active means well fitted inhibition curve with a large enough effect; further: nearly all actives have a fitted effect of over 65% in size
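Readout: SYBR Green fluorescence, 485 nm excitation, 535 nm emission, after ~16 h lysis at 37C. Before that, Dd2-infected red cells (2.5% hematocrit) grew 72 h with compound, 29 uM top final concentration.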
Of the large screens only hits and unclear results are named; the others gave an inactive call. The sample as a whole holds a higher share of hits than the screen did.

CC(=O)N1CCN(C(=O)C[C@@H]2c3nc(NC(=O)C4CCCCC4)sc3C[C@@H]3[C@](C)(CO)[C@H](O)CC[C@]32C)CC1	none
CCN1CCN(CCCNC(=O)Cn2c(-c3cccs3)cc3ccccc32)CC1	none
Cc1ccc(-n2ncc(C(=O)NCc3ccccn3)c2C2CCN(C(=O)OC(C)(C)C)CC2)c(C)c1	none
O=C1CCC2(CNC(=O)c3cccnc3)CCCC=C2N1 (centres undefined)	none
COc1cccc(NC(=O)N2CCC[C@@H](O)[C@H](NC(=O)c3ccc(OCCN4CCCC4)cc3)C2)c1	none
Cc1ccc([S+](=O)([O-])N2CCn3c(nn(-c4ccc(C(F)(F)F)cc4)c3=O)C2)cc1	none
COc1ccc(C2Cn3nnc(-c4nc(-c5cccnc5)no4)c3CO2)cc1 (centres undefined)	none
CC(=O)N1CCC([C@@H]2CN(C(=O)CCCc3ccccc3)C[C@H]2CO)CC1	none
CCn1ccc(C(=O)N2[C@@H]3CC[C@H]2CC(NC(=O)c2ccncc2)C3)n1 (some centres undefined)	none
NCCO[C@H]1C[C@@H](O)C12CCN(Cc1c(Cl)cccc1Cl)CC2	none
COc1ccc(-c2nnc([C@H]3CCN(Cc4cccc(C#N)c4)C3)o2)cc1	Pf Dd2 inh 14.1µM
CNC(=O)[C@@H]1C[C@@H](O)CN1C1CCN(C(=O)C2CCCC2)CC1	none
COC1CN(C2CCN(C(=O)NC(C)(C)C)CC2)C12CCOCC2 (centres undefined)	none
O[C@@H]1CCN(Cc2nc(C3(O)CCN(Cc4ccccc4F)CC3)cs2)C1	none
CC(C)n1cccc1C(=O)N1CC[C@H](N2CCN(C)CC2)[C@H](CCC(=O)O)C1	none
Cc1ccc(-c2nnc([C@H]3CCN(Cc4ccc(CO)o4)C3)o2)cc1	none
O=C(Nc1ccc(F)cc1)C1CCCN(c2ncnc3c2nc2n3CCCCC2)C1 (centres undefined)	none
NC(=O)[C@@H](Cc1c[nH]c2ccccc12)NC(=O)[C@@H]1[C@@H](NC(=O)NC2CCCCC2)CCN1C(=O)c1cnccn1	none
CCC(=O)N1CCN(c2nc3c(s2)CC(C(=O)Nc2cccc(C)c2C)CC3)CC1 (centres undefined)	Pf Dd2 inh 4µM
Cc1nc(C)c(C(=O)N2CC(Oc3ccccc3-c3nc(C4CC4)no3)C2)s1	none
O=C(c1ccsc1)N1CCC2(CC1)CC(N(Cc1ccc(F)cc1)C1CC1)CCO2 (centres undefined)	Pf Dd2 inh 8.9µM
COCc1nc(-c2ccc(OC3CCN(Cc4ccc(C(F)(F)F)cc4)C3)cc2)no1 (centres undefined)	none
CCOC(=O)c1ccc(NC(=O)c2csc3c2CCCC3)cc1	none
COCCN1CCCCCC(O)c2cc(C(=O)NCCN3CCOCC3)ccc21 (centres undefined)	none
O=C(C1CCCN(c2cnn(Cc3ccccc3)c(=O)c2)C1)N1CCN(C2CCCCC2)CC1 (centres undefined)	none
Cc1nnc2n1C(C)CN(C(=O)CCCn1nnc(-c3ccc(F)cc3)n1)C2 (centres undefined)	none
Cc1cccc(CNC(=O)c2ccc3c(c2)N(C)C2CCCN2C3=O)c1 (centres undefined)	Pf Dd2 inh 10µM
Cc1cccc(NC(=O)CSC2=Nc3ccccc3C3=NC(CC(=O)NCc4cccs4)C(=O)N23)c1 (centres undefined)	Pf Dd2 inh 3.16µM
COc1ccc(N2CC3CCC(C2)N3Cc2cccc(-c3cccnc3)c2)cc1	Pf Dd2 inh 11µM
O=C(N[C@H]1CCN2C(=O)c3cc(-c4cccs4)ccc3NC(=O)[C@H]12)c1cccs1	none
CC(C)(C)c1ccc(-c2cc(C[C@H]3CNCC[C@H]3CC(=O)N3CCN(c4ccc(F)cc4)CC3)no2)cc1	none
Cc1ccc2nc(-c3cccc(Cl)c3)c(Nc3ccc4c(c3)OCO4)n2c1	none
CN(Cc1cccnc1)c1ccc2ncc(Nc3ccc(F)cc3)n2n1	none
O=C(CCC1N=C2c3ccccc3N=C(SCC(=O)NCCc3ccccc3)N2C1=O)NCc1ccc(F)cc1 (centres undefined)	none
CC(C)(C)NC(=O)C[C@@H]1CCNC[C@@H]1Cc1cc(-c2ccc(C(C)(C)C)cc2)on1	Pf Dd2 inh 4µM
Cc1cnc(C(=O)N2CCC(C(=O)N3CCCCCCNC(=O)CC3)CC2)cn1	none
CCCn1cc(S(=O)(=O)c2ccc(C)c(C)c2)c(=O)c2cc(F)c(N3CCCCC3)cc21	none
Clc1ccc(CN2CCC(CNc3ncnc4onc(-c5ccc(Cl)cc5)c34)CC2)cc1	Pf Dd2 inh 4.5µM
Cc1ccc(C2=NC3(CCN(C(=O)c4ccc5c(c4)OCO5)CC3)ON2)cc1	none
CS(=O)(=O)N1CCCN(C(=O)NCc2ccccc2)CCNC(=O)CC1c1ccccc1 (centres undefined)	none
O=C(O)CCC(=O)N1Cc2ccccc2CC2(CCCN2CC2CCCCC2)C1 (centres undefined)	none
COc1ccc(C(CNC(=O)COc2cc(C)cc(C)c2)N2CCCCC2)cc1 (centres undefined)	none
CC(C)Cc1noc(CN(C)C(=O)c2cc(C(C)C)n3ncnc3n2)n1	none
Cc1noc(C)c1-c1cc(-c2cccc(N[S+](C)(=O)[O-])c2)cn2cncc12	none
O=C(CCC(F)(F)F)N1CCC2(CCCN(CC3CCCCC3)C2=O)C1 (centres undefined)	none
COCCN1C(=O)c2ccccc2C(C(=O)NCCCOC(C)C)C12CCCCC2 (centres undefined)	none

Assay outcomes deposited in PubChem by National Center for Advancing Translational Sciences (NCATS).
